An excerpt weighted towards active compounds, which were near 17% of everything screened.
TGFb inhibitor: inhibitors of TGF-b signaling. HepG2 CAGA-GFP TGF-b/SMAD3 reporter, GFP fluorescence, 18 h; TGF-beta stimulated, 500 pg/mL final. AID 588855. Potency, µM (top dose mostly 46.1 µM), inactives show at the top dose activity, negative = inhibition, most hits filed as inhibitors. hit rate 1.2% among 410,000; also: % is scaled to controls: 0 for no effect and ±100 for the full control effect; nearly all actives have a fitted effect of over 65% in size
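Per well, imaged GFP fluorescence of HEPG2 CAGA-GFP cells gives the signal; cells get compound, then TGF-beta (500 pg/mL final), 18 h at 37 degrees C; %Activity versus -TGF-beta and +DMSO controls.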
TDP1 cell noCPT: qHTS for Inhibitors of human tyrosyl-DNA phosphodiesterase 1 (TDP1): qHTS in cells in absence of CPT. DT40 Tdp1-/- hTDP1 cells, no CPT, ATP luminescence, 48 h. Potency, µM (top dose mostly 46.2 µM), inactives show at the highest dose activity change, negative = growth inhibition, usual class: inhibitors. hit rate 15% among 420,000; also: % is scaled to controls: 0 for no effect and ±100 for the full control effect; nearly all actives have a fitted effect of over 55% in size
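Compound effects on proliferation are scored in DT40 Tdp1-/-;hTDP1 cells in the absence of CPT. ATP levels (CellTiter-Glo luminescence) are recorded after a ≥48 hr, 37 °C incubation.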
TDP1 cell CPT: growth inhibition of DT40 Tdp1-/-;hTDP1 cells with camptothecin (screen for TDP1 inhibitors) | chicken DT40 Tdp1-/-;hTDP1 cells + 20 nM CPT, ATP luminescence, 48 h | Potency, µM (highest dose often 46.2 µM), for inactives: at the top dose activity change, negative = growth inhibition, actives largely listed as inhibitors | hit rate 12% among 420,000 | AID 686979; also: % is scaled to controls: 0 for no effect and ±100 for the full control effect; nearly all actives have a fitted effect of over 55% in size
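Chicken DT40 Tdp1-/- cells stably complemented with human TDP1 were seeded at 400 cells/well in medium containing 20 nM camptothecin, exposed to pin-transferred compounds, and grown at 37 °C for at least 48 hr. Viability was read as ATP luminescence.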
HT1080-NT tox: kills 2HG-producing HT-1080-NT fibrosarcoma cells. HT-1080-NT fibrosarcoma viability, CellTiter-Glo ATP luminescence, 48 h. Potency, µM (series often up to 46.1 µM), inactives show at the top dose activity, negative = less viability, actives largely listed as cytotoxic. hit rate 1.6% among 360,000. AID 686970;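 also: NT is the 2HG producing partner of a matched IDH1 knockdown line; 0% = DMSO-treated cells and -100% = media-only wells without cells; nearly all actives have a fitted effect of over 55% in size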
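A 48-hour cytotoxicity screen used HT-1080-NT cells plated 2 hours before compound delivery. ATP-based CellTiter-Glo luminescence measured viability, normalized to DMSO and no-cell controls.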
HT1080 IDH1KD tx: kills HT-1080 cells with IDH1 knockdown; HT-1080 IDH1 knockdown viability, ATP luminescence, 48 h; Potency, µM (series often up to 46.1 µM), for the others: top-dose activity, negative = toxicity, usual class: cytotoxic; hit rate 2% among 360,000; AID 686971;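 also: 0% = DMSO wells and -100% = cell-free medium wells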
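Assay cells: HT-1080 with IDH1 knockdown, 750 per well, RPMI/5% FBS. Exposure: 48 h at 37 °C following 2 h pre-incubation. Read: CellTiter-Glo luminescence; fitted concentration-response, curve class assigned.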
HepG2 viability: kills HepG2 cells in TGF-b inhibitor counter-screen; HepG2 CAGA-GFP viability, ATP luminescence, 18 h; Potency, µM (top dose mostly 46.1 µM), for the others: top-dose activity change, negative = cytotoxicity, hits mostly cytotoxic; hit rate 0.76% among 410,000; AID 588856
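HepG2 CAGA-GFP cells (1000/well, DMEM with 1% FBS) received compound, then TGF-beta at 500 pg/mL final, and were incubated 18 hours at 37 degrees C. Viability was read by CellTiter-Glo luminescence. Media-only wells were set as complete cell-killing and DMSO as no toxicity.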
Active calls of the source: *; [ ] = remark or other dose. Calls follow the shape of the dose curve; as a rule, active = well fitted curve in the direction sought with a large enough effect; inconclusive = small, poorly fitted or top-dose-only effect, or another doubt; inactive = no such curve, though single readings can be large; an effect the other way counts as inactive or inconclusive. Potency is read from the fitted curve at half-maximal effect.

Screening O=C(Nc1ccc(NC(=O)c2ccccc2)c2ccccc12)c1ccccc1 returned TGFb inhibitor -17%, TDP1 cell noCPT -7%, TDP1 cell CPT -11%, HT1080-NT tox inconclusive, HT1080 IDH1KD tx -16% and HepG2 viability -28%.
`Cn1nc(C(F)(F)F)c(-c2ccc(Br)cc2)c1NC(=O)Nc1ccc(F)cc1F` gave TGFb inhibitor inconclusive, TDP1 cell noCPT inconclusive, TDP1 cell CPT inconclusive, HT1080-NT tox inconclusive, HT1080 IDH1KD tx 18µM* and HepG2 viability -5%.
`O=C(Nc1cccc(S(=O)(=O)N2CCCC2)c1)c1ccc2c(=O)n3c(nc2c1)CCCCC3` gave TGFb inhibitor inconclusive, TDP1 cell noCPT 16µM*, TDP1 cell CPT 15µM*, HT1080-NT tox -17%, HT1080 IDH1KD tx -15% and HepG2 viability -30%.
COCCNCC(=O)Nc1ccc(C)c(S(=O)(=O)N2CCCCC2)c1 was read as TGFb inhibitor -9%, TDP1 cell noCPT -3%, TDP1 cell CPT 7%, HT1080-NT tox -5%, HT1080 IDH1KD tx 5% and HepG2 viability 1%.
For Cc1ccc(NC(=O)N2CCCC(c3nc(-c4ccc(F)cc4)no3)C2)cc1 (centres undefined) the results were TGFb inhibitor inconclusive, TDP1 cell noCPT inconclusive, TDP1 cell CPT 23µM*, HT1080-NT tox 1%, HT1080 IDH1KD tx 3% and HepG2 viability -14%.
COc1ccc(CCNC(=O)C2CCN(Cc3nc(-c4cccc(Cl)c4)oc3C)CC2)cc1OC was read as TGFb inhibitor 0%, TDP1 cell noCPT 21µM*, TDP1 cell CPT 18µM*, HT1080-NT tox -10%, HT1080 IDH1KD tx -24% and HepG2 viability -17%.
Screening Cc1c2cnn(CC(=O)NCc3ccccc3)c(=O)c2c(C)n1Cc1cccc(Cl)c1 returned TGFb inhibitor inconclusive, TDP1 cell noCPT 3.3µM*, TDP1 cell CPT 4.6µM* and HepG2 viability -6%.
Screening O=c1nc(N/N=C/c2c[nH]c3ccccc23)cn[nH]1 returned TGFb inhibitor inconclusive, TDP1 cell noCPT inconclusive, TDP1 cell CPT 0%, HT1080-NT tox 25%, HT1080 IDH1KD tx 22% and HepG2 viability -8%.
For COc1ccccc1CCNC(=O)C(=O)NCC(c1ccco1)S(=O)(=O)c1ccc(F)cc1 (centres undefined) the results were TGFb inhibitor 26%, TDP1 cell noCPT inconclusive, TDP1 cell CPT 16µM* and HepG2 viability -24%.
`Cc1cc2c3c([nH]c2cc1S(=O)(=O)NCCCOC(C)C)CC(C)(C)CC3=O` gave TGFb inhibitor -11%, TDP1 cell noCPT inconclusive, TDP1 cell CPT inconclusive, HT1080-NT tox -6%, HT1080 IDH1KD tx 0% and HepG2 viability -26%.
For COc1ccc(-c2coc3c(C(=O)NCc4cccc(Cl)c4)cccc23)c(C)c1 the results were TGFb inhibitor -26%, TDP1 cell noCPT 15µM*, TDP1 cell CPT 15µM*, HT1080-NT tox inconclusive, HT1080 IDH1KD tx -6% and HepG2 viability -22%.
For Cc1ccc(OCCCN2CCC(C(O)(c3ccccc3)c3ccccc3)CC2)cc1 the results were TDP1 cell noCPT inconclusive, TDP1 cell CPT inconclusive, HT1080-NT tox inconclusive and HT1080 IDH1KD tx 18µM*.
`Cc1nn(-c2ccccc2)c(C)c1C(=O)OCC(=O)Nc1ccccc1` gave TGFb inhibitor 2%, TDP1 cell noCPT -27%, TDP1 cell CPT inconclusive, HT1080-NT tox 1%, HT1080 IDH1KD tx -14% and HepG2 viability -13%.
O=C1NC[C@H](CC2CCCCC2)N(CCC23CC4CC(CC(C4)C2)C3)C1=O was read as TDP1 cell noCPT -16%, TDP1 cell CPT -8%, HT1080-NT tox 1% and HT1080 IDH1KD tx 22%.
Screening Cc1cc(C(=O)OCC(=O)NC2CCCC2)c2ccccc2n1 returned TGFb inhibitor 6%, TDP1 cell noCPT 10%, TDP1 cell CPT 2%, HT1080-NT tox -10%, HT1080 IDH1KD tx -5% and HepG2 viability 1%.
For CCn1c(CC(=O)Nc2ccccc2OC)nnc1SCC(=O)Nc1ccccc1F the results were TGFb inhibitor 4%, TDP1 cell noCPT -14%, TDP1 cell CPT 1%, HT1080-NT tox 5%, HT1080 IDH1KD tx 8% and HepG2 viability -17%.
CC(=O)N1CCN(c2cc(-c3ccccc3)nc3cc(-c4cccc(Cl)c4)nn23)CC1 was read as TGFb inhibitor 9%, TDP1 cell noCPT 10µM*, TDP1 cell CPT 21µM*, HT1080-NT tox 4%, HT1080 IDH1KD tx 1% and HepG2 viability 2%.
Cc1ccc2c(c1)c1ncnc(N3CCN(c4ccccc4)CC3)c1n2C was read as TGFb inhibitor 10%, TDP1 cell noCPT inconclusive, TDP1 cell CPT 21µM*, HT1080-NT tox 1%, HT1080 IDH1KD tx 1%[9.24 µM] and HepG2 viability -1%.

Screening results as filed in PubChem BioAssay.
